The values that follow come from PMC7819943, “Rice protein-binding microarrays: a tool to detect cis-acting elements near promoter regions in rice”.

The full ranking holds about 35,000 sequences; the median of “fluorescence intensity (a.u.)” is about 10,000, and the highest 2% start at about 52,000. This is one part of a sample in which the highest values are shown more often than they occur.

For the test, the target named is T1, OsWOX13 (Oryza sativa, UniProt Q5QMM3 1-267).
T1 sequence: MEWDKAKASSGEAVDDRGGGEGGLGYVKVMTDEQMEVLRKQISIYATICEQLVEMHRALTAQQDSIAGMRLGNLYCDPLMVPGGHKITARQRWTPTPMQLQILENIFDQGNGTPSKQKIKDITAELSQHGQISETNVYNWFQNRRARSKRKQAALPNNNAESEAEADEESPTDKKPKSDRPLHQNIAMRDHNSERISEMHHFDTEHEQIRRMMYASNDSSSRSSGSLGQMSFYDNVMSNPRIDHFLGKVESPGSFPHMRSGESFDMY
The test is described as follows: protein-binding microarray (RPBM); PBS, 2% BSA, 51.3 ng/ul salmon testes DNA, 50 uM zinc acetate, 200 nM TF, 25 C, 1 h; high values mean tight binding. The conditions noted are these: protein: recombinant; tags: N-terminal polyhistidine and DsRed monomer fusion (pET32a); label: CyDye5-dUTP incorporated in the synthesized complementary strand; 3' TTTTT single-stranded linker to array surface; dsDNA, one strand shown. Put shortly:
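Polyhistidine-tagged DsRed fusions of transcription factors, joined at the N-terminus, were expressed in E. coli BL21-CodonPlus and isolated on Ni–NTA. They were incubated at 200 nM for 1 h at 25 °C on a custom Agilent array, double-stranded and BSA-blocked, in PBS with 2% BSA, salmon testes DNA and 50 µM zinc acetate. The binding signal is per-feature fluorescence intensity (arbitrary units) read on an Axon 4000B scanner after washing.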
With “GCATCGGAATTTTGGATGTGATTGCCTGCATCGGATGGATCGGAGTCACCTAGTGCAG”, the binding signal is 18200 fluorescence intensity (a.u.).

With “CTTAATAACTTTCTCGGATTTAATGTGTGACTCACCATTCCGGAGTCACCTAGTGCAG”, the binding signal is 3340 fluorescence intensity (a.u.).

Consider “TTATACATCCAAATTTGATTGTTGCGTGCTTATTTTGTTGCGGAGTCACCTAGTGCAG”, for which the binding signal was 13700 fluorescence intensity (a.u.).

Consider “TGCTGATTGGTATGCATAGAGTATGTATGGAAACCTTGTGCGGAGTCACCTAGTGCAG”, for which the binding signal is 56600 fluorescence intensity (a.u.).

For the sequence “TAATAATTGATTAAACAGAGCAAATTTTAGCTTGCAGATACGGAGTCACCTAGTGCAG”, the binding signal is 48500 fluorescence intensity (a.u.).

“ATGTTGATTGTCTAAAATCACAGATTTAGCACATTATCGACGGAGTCACCTAGTGCAG”: the binding signal was 29800 fluorescence intensity (a.u.).

For “AATTACTACTACTAATTAGCTAGTAGCTAGTTTCTGTGCTCGGAGTCACCTAGTGCAG”, the binding signal is 8060 fluorescence intensity (a.u.).

For “AATAATTAAATTTGATATAATAAATTAATATGTGATATGTCGGAGTCACCTAGTGCAG”, the binding signal is 35700 fluorescence intensity (a.u.).

For the sequence “GTTAATTAGATCATGATAAAGATTAATGTATAGATCGAGGCGGAGTCACCTAGTGCAG”, the binding signal was 62000 fluorescence intensity (a.u.).

With “TCAAAATTGGAAGTTTGATTGAAATTGGAACGATGTGACGCGGAGTCACCTAGTGCAG”, the binding signal is 61400 fluorescence intensity (a.u.).

In the case of “GTTAATTAATTAGTTAGTACTAGCAAACATTGGCTAAAGTCGGAGTCACCTAGTGCAG”, the binding signal is 55900 fluorescence intensity (a.u.).

Take “TTGGATTAGAATTTAATTTGAAGACGACATCCATTGGATACGGAGTCACCTAGTGCAG”: the binding signal is 28700 fluorescence intensity (a.u.).

In the case of “TGCTAACTTGAGATGAATGTCGAACTCCTAATTGCAGCTCCGGAGTCACCTAGTGCAG”, the binding signal was 3470 fluorescence intensity (a.u.).

For the sequence “AGTTTTACAATAAATTTACTGTTATAAATATACATTTAACCGGAGTCACCTAGTGCAG”, the binding signal was 6140 fluorescence intensity (a.u.).

Take “CTGGACTGTCAAATCAAGGAGGATTGCGTACTAATCATGTCGGAGTCACCTAGTGCAG”: the binding signal is 9940 fluorescence intensity (a.u.).

Regarding “CGCGTGTGGTGATTGGCTGGCTCTTTGCCTCATCATGGGCCGGAGTCACCTAGTGCAG”, the binding signal is 34100 fluorescence intensity (a.u.).

In the case of “TTTAATTGATAAATATTATCAATTATTAAACAGATAAGCGCGGAGTCACCTAGTGCAG”, the binding signal was 62800 fluorescence intensity (a.u.).

Regarding “GTCAAGTAACTGAACATTTTAATTGCTGCCGATTATTACCCGGAGTCACCTAGTGCAG”, the binding signal was 13400 fluorescence intensity (a.u.).

Consider “GGTTGTTAGCACATGATTAATTGTATTAAAACAACTTAAACGGAGTCACCTAGTGCAG”, for which the binding signal is 3580 fluorescence intensity (a.u.).

On to “GGTGACAGTTTGGTTAGTGACAAATAGTTACATTCTCGTTCGGAGTCACCTAGTGCAG”, for which the binding signal was 5070 fluorescence intensity (a.u.).

With “CCTGTTGATTGGATATCTGGAACCTGAAATCCTGAATACGCGGAGTCACCTAGTGCAG”, the binding signal is 55800 fluorescence intensity (a.u.).

As to “ATCATAATTAAATATATTTTCATAATAAATTTGTCTTTAGCGGAGTCACCTAGTGCAG”, the binding signal was 31000 fluorescence intensity (a.u.).

“GCTCCAATTTAATTTCAAAATGAATTTATATATTCATTGTCGGAGTCACCTAGTGCAG”: the binding signal was 14100 fluorescence intensity (a.u.).

Regarding “TTACGATGATATATAATTGGACGGAAGCAGCGATCATGCTCGGAGTCACCTAGTGCAG”, the binding signal was 14100 fluorescence intensity (a.u.).

With “AAAATAAATTGACAACATTCGTACAATATATATAAATATCCGGAGTCACCTAGTGCAG”, the binding signal is 25900 fluorescence intensity (a.u.).

For the sequence “TATGAATTGACTATTATATTGGCTATGGATGATTTGTAGTCGGAGTCACCTAGTGCAG”, the binding signal is 30100 fluorescence intensity (a.u.).

On to “CTTTGACAGACAGATATCCATTCATACGTGCACAGGCGACCGGAGTCACCTAGTGCAG”, for which the binding signal was 55300 fluorescence intensity (a.u.).

In the case of “ATAATGTCAAATTTCGTTCCATTGTGAAGAAATTTTGCCACGGAGTCACCTAGTGCAG”, the binding signal is 3410 fluorescence intensity (a.u.).

With “ATAAAATAAATGATAATTACATAAATTTCTTTAAATAAGACGGAGTCACCTAGTGCAG”, the binding signal was 10900 fluorescence intensity (a.u.).

As for “GTATGTGATTTTCTTTAATTAGAGTTCTTGCCTAAGGTTGCGGAGTCACCTAGTGCAG”, the binding signal is 38300 fluorescence intensity (a.u.).

For “TAGAAGTTTGATTGAAATTGAAACGATATGATGGAAAAGTCGGAGTCACCTAGTGCAG”, the binding signal was 44500 fluorescence intensity (a.u.).

Consider “CCACCTGTGATTGAAAACAATTACTTTTGAACATGCGCAGCGGAGTCACCTAGTGCAG”, for which the binding signal is 55200 fluorescence intensity (a.u.).

With “AGCTGAAATTAAGAACAGACAGACATGATCACAGATCGAGCGGAGTCACCTAGTGCAG”, the binding signal is 10100 fluorescence intensity (a.u.).

On to “TTTTGATTGCACCTTGCTTCTCGTATACACCCTCACCTATCGGAGTCACCTAGTGCAG”, for which the binding signal was 22200 fluorescence intensity (a.u.).

Regarding “ATCTGTAATTTATTTTATTATTAGTCTACGCTTAATACTTCGGAGTCACCTAGTGCAG”, the binding signal is 22000 fluorescence intensity (a.u.).

Take “TTTGCCGCTGAGTAATTAAATTGTCTACTTACAAATCCTCCGGAGTCACCTAGTGCAG”: the binding signal was 3590 fluorescence intensity (a.u.).

Turning to “ATAATTATTCTGTTAATTAATCAATTATTATCTGGGAATCCGGAGTCACCTAGTGCAG”, the binding signal was 63600 fluorescence intensity (a.u.).

Consider “GTGATTAATTAATTATTAATTAATCGCTAATCAGGATAATCGGAGTCACCTAGTGCAG”, for which the binding signal was 65500 fluorescence intensity (a.u.).

Turning to “GGGAAGACGAGATTGAGTGGATCAAAAGCCCTAAACCAATCGGAGTCACCTAGTGCAG”, the binding signal is 8660 fluorescence intensity (a.u.).

In the case of “TTAAATTTAATTAAATTTAAAGCAGTTTGATTTTGACCAACGGAGTCACCTAGTGCAG”, the binding signal is 56000 fluorescence intensity (a.u.).

On to “TTAGTTTAATTAAATGTAACATTGAGTATATTTTGATAATCGGAGTCACCTAGTGCAG”, for which the binding signal is 16700 fluorescence intensity (a.u.).

On to “AGCCATGCATCAACACGTAATTAAGTACTAGTTGACAGTGCGGAGTCACCTAGTGCAG”, for which the binding signal was 4190 fluorescence intensity (a.u.).

Take “TATTCTGATTGGAACTTATGAGTCTTGAATTCTTGATTCTCGGAGTCACCTAGTGCAG”: the binding signal is 39000 fluorescence intensity (a.u.).

For “TCCAATTTACTAATTACCACTTTATACGTACAATTATTGACGGAGTCACCTAGTGCAG”, the binding signal was 23500 fluorescence intensity (a.u.).

With “TTAGATTGGGACAGTACGTAGGAATTGGTTGATTTCCGGGCGGAGTCACCTAGTGCAG”, the binding signal was 16300 fluorescence intensity (a.u.).

Consider “ACTGATTTGTTTTATTGTTTTGATTTTAATCCTCTCAATTCGGAGTCACCTAGTGCAG”, for which the binding signal is 38800 fluorescence intensity (a.u.).

With “AAGTTGATTACTTAAACTGATTGACAGGGAGGCGGTTGAACGGAGTCACCTAGTGCAG”, the binding signal was 56600 fluorescence intensity (a.u.).

For “ATTAGCGCATGATTAATTGATTATTAACTATTTTAAACTTCGGAGTCACCTAGTGCAG”, the binding signal is 27400 fluorescence intensity (a.u.).

For “TCTAATGATAAATCATTTATCACTAATTGTAAGAGTGGTACGGAGTCACCTAGTGCAG”, the binding signal was 53400 fluorescence intensity (a.u.).

In the case of “GATGATAAATTAAGTCACAATAAATAAATAATAATAATATCGGAGTCACCTAGTGCAG”, the binding signal was 5820 fluorescence intensity (a.u.).

Turning to “CCGAATTTCTATTATTTCTTAATTGTATTTCTATATGGACCGGAGTCACCTAGTGCAG”, the binding signal was 7410 fluorescence intensity (a.u.).

On to “GGTAGTACTTAATTAATCACGCGCTAATAGACCGCTCTGTCGGAGTCACCTAGTGCAG”, for which the binding signal was 22600 fluorescence intensity (a.u.).

Consider “TAAAATTTGGAACTGAAATTTCTAACATTTCGGGTCCATCCGGAGTCACCTAGTGCAG”, for which the binding signal is 4680 fluorescence intensity (a.u.).

As for “TTATAATTGACACTACGAGAATGGGTCTTTACTGCCGGTTCGGAGTCACCTAGTGCAG”, the binding signal was 57700 fluorescence intensity (a.u.).

Take “CTCTTGATTGTATCCTTAGGCACTTTGTATATTCTCGAGTCGGAGTCACCTAGTGCAG”: the binding signal is 31700 fluorescence intensity (a.u.).

For the sequence “CAGTGGATGATTAATATTGATTAATTATTATAATTGTTTTCGGAGTCACCTAGTGCAG”, the binding signal was 39500 fluorescence intensity (a.u.).

On to “TATATATATATAATTATGCATCCTGGTTAGCAATTAATGTCGGAGTCACCTAGTGCAG”, for which the binding signal was 3400 fluorescence intensity (a.u.).

Regarding “CCATCTGCTGATAGATTTTCTATTGCCAAATCTTACACCTCGGAGTCACCTAGTGCAG”, the binding signal was 5710 fluorescence intensity (a.u.).

“CTGGAATGAGTGGTGGTTGATTGTTTAGTGTTTACTGTTCCGGAGTCACCTAGTGCAG”: the binding signal is 18500 fluorescence intensity (a.u.).

Regarding “CTTAACTGTAACACTATTGCGTTGATTACTTCTACTTATTCGGAGTCACCTAGTGCAG”, the binding signal was 15200 fluorescence intensity (a.u.).

As for “TTGACAGTTAATCCTAGGTCTATCTATCGCACTGAGTTTGCGGAGTCACCTAGTGCAG”, the binding signal was 12400 fluorescence intensity (a.u.).

Take “CCAATTGGAATGCATTGTCTATTTGTTGTCTAGATCTCTCCGGAGTCACCTAGTGCAG”: the binding signal is 3760 fluorescence intensity (a.u.).
